About 79,000 compounds went through this panel and 15% of them were active in at least one assay; those are over-represented in the sample as a whole. Values without a mark were called inactive. Active and inactive are the calls of the source. Rule as the data show it: active = growth inhibition above about 70%; inactive = the rest.
Columns and labels:
[1] = NCI Yeast Anticancer Drug Screen. Data for the rad50 strain (AID 155);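 also: 0% = growth of vehicle-only cultures of the same strain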; conditions: S. cerevisiae rad50 strain growth inhibition, stronger effect = higher value
How it was run: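 Genetically altered yeast (DNA repair pathway); compound treatment; growth inhibition vs vehicle ctrl.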

[2] = NCI Yeast Anticancer Drug Screen. Data for the mec2-1 strain (AID 157); conditions: S. cerevisiae mec2-1 strain, stronger effect = higher value
How it was run: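 Using mec2-1 yeast: add compound, measure growth, express inhibition versus vehicle-treated cultures.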

[3] = NCI Yeast Anticancer Drug Screen. Data for the sgs1 mgt1 strain (AID 161);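 also: 0% = growth of cultures given vehicle only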; conditions: S. cerevisiae sgs1 mgt1 strain, stronger effect = higher value
How it was run: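 Compounds are added to genetically altered yeast, and growth is compared with cultures given vehicle alone to give percent inhibition.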

[4] = NCI Yeast Anticancer Drug Screen. Data for the cln2 rad14 strain (AID 165);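 also: 0% = growth equal to vehicle treated cultures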; conditions: S. cerevisiae cln2 rad14 strain, stronger effect = higher value
How it was run: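 Yeast strain cln2 rad14, bearing defects in cell cycle control and DNA repair, serves as the test system; values reflect growth inhibition compared with vehicle.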

[5] = NCI Yeast Anticancer Drug Screen. Data for the bub3 strain (AID 167); conditions: S. cerevisiae bub3 mutant strain, stronger effect = higher value
How it was run: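 Yeast carrying a defined mutation is treated with each compound, and growth is compared with that of vehicle-exposed cells to give inhibition.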

[6] = NCI Yeast Anticancer Drug Screen. Data for the mlh1 rad18 strain (AID 175); conditions: S. cerevisiae mlh1 rad18 strain growth inhibition, stronger effect = higher value
How it was run: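 Steps: expose repair-defective yeast to compound; measure growth; express inhibition against vehicle-treated controls.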

[7] = at 5.0 µM (retest, dose inferred, filed as 0.5)
[8] = at 50.0 µM (retest, dose inferred, filed as 5.0)

In the case of `CC1/C=C/C=C/CC/C=C/C=C/C=C/C=C/C(OC2OC(C)C(O)C(N)C2O)CC2OC(CC(O)C(O)CCC(O)CC(O)CC(O)CC(=O)OC(C)C(C)C1O)CC(O)C2C(=O)O` (stereo not given), the growth inhibition [1, 7] was 98% (active), the growth inhibition [1, 8] was 100% (active) and the growth inhibition ([1]; at 50.0 µM) was 99.3% (active). For the same compound, the growth inhibition [2, 7] was 96% (active), the growth inhibition [2, 8] was 100% (active) and the growth inhibition ([2]; at 50.0 µM) was 99.3% (active). For the same compound, the growth inhibition [3, 7] was 56%, the growth inhibition [3, 8] was 100% (active) and the growth inhibition ([3]; at 50.0 µM) was 99.2% (active). For the same compound, the growth inhibition [4, 7] was 93% (active), the growth inhibition [4, 8] was 100% (active) and the growth inhibition ([4]; at 50.0 µM) was 99.1% (active). For the same compound, the growth inhibition [5, 7] was 99% (active), the growth inhibition [5, 8] was 100% (active) and the growth inhibition ([5]; at 50.0 µM) was 99.2% (active). The growth inhibition [6, 7] was 97% (active), the growth inhibition [6, 8] was 99% (active) and the growth inhibition ([6]; at 50.0 µM) was 98.5% (active).

Compound `Oc1ccc(C23CC4CC(CC(C4)C2)C3)cc1` has a growth inhibition [1, 7] of -148%, a growth inhibition [1, 8] of -135% and a growth inhibition ([1]; at 50.0 µM) of 38.1%. For the same compound, the growth inhibition [2, 7] was -50%, the growth inhibition [2, 8] was -38% and the growth inhibition ([2]; at 50.0 µM) was -1.75%. The growth inhibition [3, 7] was -56%, the growth inhibition [3, 8] was -46% and the growth inhibition ([3]; at 50.0 µM) was 2.8%. The growth inhibition [4, 7] was -56%, the growth inhibition [4, 8] was -25% and the growth inhibition ([4]; at 50.0 µM) was 32.8%. The growth inhibition [5, 7] was -69%, the growth inhibition [5, 8] was -66% and the growth inhibition ([5]; at 50.0 µM) was -26.4%. It also gave a growth inhibition [6, 7] of -114%, a growth inhibition [6, 8] of -91% and a growth inhibition ([6]; at 50.0 µM) of 2.1%.

With `Cc1occc1C(=S)Nc1ccc(Cl)c(COC(C)(C)C)c1` the growth inhibition [1, 7] was 26%, the growth inhibition [1, 8] was 74% (active) and the growth inhibition ([1]; at 50.0 µM) was 78.9% (active). The growth inhibition [2, 7] was 6%, the growth inhibition [2, 8] was 74% (active) and the growth inhibition ([2]; at 50.0 µM) was 84.3% (active). The growth inhibition [3, 7] was 17%, the growth inhibition [3, 8] was 84% (active) and the growth inhibition ([3]; at 50.0 µM) was 85.7% (active). The growth inhibition [4, 7] was 22%, the growth inhibition [4, 8] was 86% (active) and the growth inhibition ([4]; at 50.0 µM) was 84.8% (active). The growth inhibition [5, 7] was 26%, the growth inhibition [5, 8] was 90% (active) and the growth inhibition ([5]; at 50.0 µM) was 86.2% (active). The growth inhibition [6, 7] was 19%, the growth inhibition [6, 8] was 85% (active) and the growth inhibition ([6]; at 50.0 µM) was 78.5% (active).

In the case of `O/N=C1\c2ccccc2-c2ccc(Cl)cc21`, the growth inhibition [1, 7] was 6%, the growth inhibition [1, 8] was 35% and the growth inhibition ([1]; at 50.0 µM) was 60.5%. The growth inhibition [2, 7] was -5%, the growth inhibition [2, 8] was 34% and the growth inhibition ([2]; at 50.0 µM) was 50.5%. The growth inhibition [3, 7] was 3%, the growth inhibition [3, 8] was 60% and the growth inhibition ([3]; at 50.0 µM) was 87.4% (active). It also gave a growth inhibition [4, 7] of -4%, a growth inhibition [4, 8] of 27% and a growth inhibition ([4]; at 50.0 µM) of 41.4%. For the same compound, the growth inhibition [5, 7] was -4%, the growth inhibition [5, 8] was 28% and the growth inhibition ([5]; at 50.0 µM) was 74.3% (active). The growth inhibition [6, 7] was 8%, the growth inhibition [6, 8] was 36% and the growth inhibition ([6]; at 50.0 µM) was 79% (active).

With `CC(=O)NC1=C(Cl)C(=O)c2ccccc2C1=O` the growth inhibition [1, 7] was 91% (active), the growth inhibition [1, 8] was 99% (active) and the growth inhibition ([1]; at 50.0 µM) was 99.5% (active). The growth inhibition [2, 7] was 93% (active), the growth inhibition [2, 8] was 99% (active) and the growth inhibition ([2]; at 50.0 µM) was 99.5% (active). For the same compound, the growth inhibition [3, 7] was 70% (active), the growth inhibition [3, 8] was 100% (active) and the growth inhibition ([3]; at 50.0 µM) was 99.7% (active). For the same compound, the growth inhibition [4, 7] was 21%, the growth inhibition [4, 8] was 99% (active) and the growth inhibition ([4]; at 50.0 µM) was 98.8% (active). For the same compound, the growth inhibition [5, 7] was 96% (active), the growth inhibition [5, 8] was 99% (active) and the growth inhibition ([5]; at 50.0 µM) was 99.4% (active). For the same compound, the growth inhibition [6, 7] was 96% (active), the growth inhibition [6, 8] was 99% (active) and the growth inhibition ([6]; at 50.0 µM) was 99.5% (active).

With `FC(F)(F)c1cc(NC(=S)SC2CCCCC2)ccc1Cl` the growth inhibition [1, 7] was 12%, the growth inhibition [1, 8] was 97% (active) and the growth inhibition ([1]; at 50.0 µM) was 41%. The growth inhibition [2, 7] was 4%, the growth inhibition [2, 8] was 99% (active) and the growth inhibition ([2]; at 50.0 µM) was 79.2% (active). For the same compound, the growth inhibition [3, 7] was 4%, the growth inhibition [3, 8] was 98% (active) and the growth inhibition ([3]; at 50.0 µM) was 88% (active). The growth inhibition [4, 7] was -16%, the growth inhibition [4, 8] was 97% (active) and the growth inhibition ([4]; at 50.0 µM) was 88.8% (active). For the same compound, the growth inhibition [5, 7] was 12%, the growth inhibition [5, 8] was 98% (active) and the growth inhibition ([5]; at 50.0 µM) was 85.9% (active). The growth inhibition [6, 7] was 16%, the growth inhibition [6, 8] was 97% (active) and the growth inhibition ([6]; at 50.0 µM) was 90% (active).

For `CC1=NC(c2ccccc2)(C2(c3ccccc3)C(c3ccccc3)=C2c2ccccc2)C(=O)O1` (stereo not given), the growth inhibition [1, 7] was 21%, the growth inhibition [1, 8] was 21% and the growth inhibition ([1]; at 50.0 µM) was 86% (active). The growth inhibition [2, 7] was 25%, the growth inhibition [2, 8] was 25% and the growth inhibition ([2]; at 50.0 µM) was 88.8% (active). The growth inhibition [3, 7] was 28%, the growth inhibition [3, 8] was 28% and the growth inhibition ([3]; at 50.0 µM) was 86.9% (active). For the same compound, the growth inhibition [4, 7] was 23%, the growth inhibition [4, 8] was 23% and the growth inhibition ([4]; at 50.0 µM) was 89% (active). It also gave a growth inhibition [5, 7] of 11%, a growth inhibition [5, 8] of 11% and a growth inhibition ([5]; at 50.0 µM) of 34.9%. For the same compound, the growth inhibition [6, 7] was 27%, the growth inhibition [6, 8] was 27% and the growth inhibition ([6]; at 50.0 µM) was 86.6% (active).

With `COc1ccc(C2SC(C)C(=O)N2c2nc(-c3nc(-c4ccc(Cl)cc4)cs3)cs2)cc1` (stereo not given) the growth inhibition [1, 7] was 42%, the growth inhibition [1, 8] was 86% (active) and the growth inhibition ([1]; at 50.0 µM) was 45%. The growth inhibition [2, 7] was 17%, the growth inhibition [2, 8] was 99% (active) and the growth inhibition ([2]; at 50.0 µM) was 39.9%. The growth inhibition [3, 7] was 5%, the growth inhibition [3, 8] was 92% (active) and the growth inhibition ([3]; at 50.0 µM) was 69.3%. For the same compound, the growth inhibition [4, 7] was 4%, the growth inhibition [4, 8] was 99% (active) and the growth inhibition ([4]; at 50.0 µM) was 83.5% (active). The growth inhibition [5, 7] was -17%, the growth inhibition [5, 8] was 99% (active) and the growth inhibition ([5]; at 50.0 µM) was 27.3%. The growth inhibition [6, 7] was 23%, the growth inhibition [6, 8] was 99% (active) and the growth inhibition ([6]; at 50.0 µM) was 77% (active).

In the case of `CC(=O)OC(OC(C)=O)c1ccc2ccc3cccc4ccc1c2c34`, the growth inhibition [1, 7] was 16%, the growth inhibition [1, 8] was 89% (active) and the growth inhibition ([1]; at 50.0 µM) was 63.4%. For the same compound, the growth inhibition [2, 7] was -1%, the growth inhibition [2, 8] was 78% (active) and the growth inhibition ([2]; at 50.0 µM) was 45.8%. The growth inhibition [3, 7] was -16%, the growth inhibition [3, 8] was 84% (active) and the growth inhibition ([3]; at 50.0 µM) was 61%. For the same compound, the growth inhibition [4, 7] was 3%, the growth inhibition [4, 8] was 78% (active) and the growth inhibition ([4]; at 50.0 µM) was 45.2%. For the same compound, the growth inhibition [5, 7] was -17%, the growth inhibition [5, 8] was 85% (active) and the growth inhibition ([5]; at 50.0 µM) was 69%. For the same compound, the growth inhibition [6, 7] was -3%, the growth inhibition [6, 8] was 89% (active) and the growth inhibition ([6]; at 50.0 µM) was 71.7% (active).

With `CCN(C(=O)C(F)(F)F)c1ccc2c(c1)C(=O)c1ccccc1-2` the growth inhibition [1, 7] was 0%, the growth inhibition [1, 8] was 34% and the growth inhibition ([1]; at 50.0 µM) was 26.1%. It also gave a growth inhibition [2, 7] of 1%, a growth inhibition [2, 8] of 12% and a growth inhibition ([2]; at 50.0 µM) of -2.65%. For the same compound, the growth inhibition [3, 7] was -4%, the growth inhibition [3, 8] was 87% (active) and the growth inhibition ([3]; at 50.0 µM) was 42.6%. The growth inhibition [4, 7] was 0%, the growth inhibition [4, 8] was 20% and the growth inhibition ([4]; at 50.0 µM) was -18.2%. For the same compound, the growth inhibition [5, 7] was 38%, the growth inhibition [5, 8] was 70% (active) and the growth inhibition ([5]; at 50.0 µM) was 84% (active). The growth inhibition [6, 7] was -1%, the growth inhibition [6, 8] was 60% and the growth inhibition ([6]; at 50.0 µM) was 10%.
